Measured values as given in PubChem BioAssay (Tox21).
The source made the active and inactive calls. Unless noted, the call rests on the fitted dose curve; in most records, active means well fitted curve in the direction sought with a large enough effect in the repeat runs; inconclusive means weak or mixed curves; inactive means no such curve, though single readings can be large; an effect the other way counts as inactive or inconclusive.

Experiments:
[1] = qHTS assay to identify small molecule antagonists of the glucocorticoid receptor (GR) signaling pathway - cell viability counter screen (AID 720693); further: nearly all actives have a fitted effect of over 55% in size; further: potency means the concentration at half of the fitted maximal effect
[2] = qHTS assay for identifying genotoxic compounds that show differential cytotoxicity against isogenic chicken DT40 cell lines with known DNA damage response pathways - wild type cell line (AID 743012); further: nearly all actives have a fitted effect of over 60% in size; further: potency means the concentration at half of the fitted maximal effect
Summary of the method: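 Cytotoxicity in repair-proficient parental chicken DT40 cells serves as the comparator for Rad54/Ku70- and Rev3-deficient lines. Cells were exposed to compounds for 40 h at 37 C/5% CO2, and ATP-based luminescence (CellTiter-Glo) measured viability.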

[3] = qHTS assay for identifying genotoxic compounds that show differential cytotoxicity against isogenic chicken DT40 cell lines with known DNA damage response pathways - Rev3 mutant cell line (AID 743014); further: nearly all actives have a fitted effect of over 55% in size; further: potency means the concentration at half of the fitted maximal effect
[4] = qHTS assay for identifying genotoxic compounds that show differential cytotoxicity against isogenic chicken DT40 cell lines with known DNA damage response pathways - Rad54/Ku70 mutant cell line (AID 743015); further: nearly all actives have a fitted effect of over 60% in size; further: potency means the concentration at half of the fitted maximal effect
[5] = qHTS assay to identify small molecule antagonists of the androgen receptor (AR) signaling pathway - cell viability counter screen (AID 743033; further: nearly all actives have a fitted effect of over 45% in size; further: potency means the concentration at half of the fitted maximal effect)
[6] = qHTS assay to identify small molecule antagonists of the androgen receptor (AR) signaling pathway using the MDA cell line - cell viability counter screen (AID 743041; further: nearly all actives have a fitted effect of over 45% in size; further: potency means the concentration at half of the fitted maximal effect)
Summary of the method: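 qHTS viability read-out; MDA-kb2 AR-luc; R1881-stimulated; 16 h exposure at 37C, 0% CO2; CellTiter-Fluor, 30 min; fluorescence intensity.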

[7] = qHTS assay to identify small molecule antagonists of the thyroid receptor (TR) signaling pathway - cell viability counter screen (AID 743064); further: nearly all actives have a fitted effect of over 50% in size; further: potency means the concentration at half of the fitted maximal effect
Summary of the method: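 GH3.TRE-Luc cells, 4 h pre-plating; cpd + T3 1 nM final; 37 °C 23.5 h; CellTiter-Fluor 30 min; fluorescence read.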

[8] = qHTS assay to identify small molecule antagonists of the thyroid receptor (TR) signaling pathway (AID 743065); further: nearly all actives have a fitted effect of over 55% in size; further: potency means the concentration at half of the fitted maximal effect
Summary of the method: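 GH3.TRE-Luc rat pituitary cells carrying two TR response elements driving luciferase were plated for 4 h, given compound plus 1 nM T3 (final), and incubated 23.5 h at 37 C. ONE-Glo luminescence measured reporter inhibition; CellTiter-Fluor fluorescence tracked cytotoxicity.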

[9] = test system: thyroid hormone receptor (rat, GH3 cells); assay: qHTS assay to identify small molecule agonists of the thyroid receptor (TR) signaling pathway (AID 743066; calls by dose curve)
[10] = biological target: Estrogen receptor (Homo sapiens) (UniProt P03372); assay: qHTS assay to identify small molecule antagonists of the estrogen receptor alpha (ER-alpha) signaling pathway (AID 743069; active means well fitted curve in the direction sought with a large enough effect in the signal ratio in the repeat runs, not every such curve was filed as active; inconclusive means weak or mixed curves, or effect the other way; inactive means no such curve, though single readings can be large or run the other way; the % refers to the signal ratio; further: potency means the concentration at half of the fitted maximal effect)
Summary of the method: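 Screening used a UAS-driven beta-lactamase reporter integrated into HEK293 cells expressing ER-alpha, stimulated with 17beta-estradiol alongside test compounds over 18 hr at 37C; signal came from LiveBLAzer B/G FRET fluorescence.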

[11] = qHTS assay to identify small molecule antagonists of the estrogen receptor alpha (ER-alpha) signaling pathway - cell viability counter screen (AID 743074; calls by dose curve; further: nearly all actives have a fitted effect of over 45% in size)
[12] = biological target: Estrogen receptor (Homo sapiens) (UniProt P03372); assay: qHTS assay to identify small molecule agonists of the estrogen receptor alpha (ER-alpha) signaling pathway (AID 743075; calls by dose curve)
[13] = biological target: Estrogen receptor (Homo sapiens) (UniProt P03372); assay: qHTS assay to identify small molecule agonists of the estrogen receptor alpha (ER-alpha) signaling pathway using the BG1 cell line (AID 743079); conditions: BG1Luc4E2 cells, ERE-luciferase agonist, 22 h; further: nearly all actives have a fitted effect of over 20% in size
[14] = qHTS assay to identify small molecule antagonists of the estrogen receptor alpha (ER-alpha) signaling pathway using the BG1 cell line (AID 743080; calls by dose curve;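 further: BG1 cells stimulated with 17beta-estradiol alongside compound; nearly all actives have a fitted effect of over 25% in size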; further: potency means the concentration at half of the fitted maximal effect)
Summary of the method: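 BG1Luc4E2, endogenous ER-alpha, 4xERE-luc; 5 d charcoal-stripped FBS, phenol red free; 24 h plating; cpd + 17beta-estradiol 21.5 h, 37 C/5% CO2; CellTiter-Fluor viability 30 min, then ONE-Glo luciferase 30 min RT.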

[15] = qHTS assay to identify small molecule antagonists of the estrogen receptor alpha (ER-alpha) signaling pathway using the BG1 cell line - cell viability counter screen (AID 743081);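 further: compound given together with 17beta-estradiol as the ER stimulus; nearly all actives have a fitted effect of over 45% in size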; further: potency means the concentration at half of the fitted maximal effect
[16] = biological target: Aromatase (Homo sapiens) (UniProt P11511); assay: qHTS assay to identify aromatase inhibitors (AID 743083); further: nearly all actives have a fitted effect of over 55% in size; further: potency means the concentration at half of the fitted maximal effect
[17] = biological target: Androgen receptor (Homo sapiens) (UniProt P10275); assay: qHTS assay to identify small molecule agonists of the androgen receptor (AR) signaling pathway (AID 743036; active means well fitted activation curve with a large enough effect in the signal ratio in the repeat runs, with a control signal flat, not every such curve was filed as active; inconclusive means weak or mixed curves, or effect the other way; inactive means no such curve, though single readings can be large or run the other way; the % refers to the signal ratio)
Summary of the method: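 AR-bla HEK293 cells, 2,000/well; 4 h preincubation 37C/5% CO2; compound (DMSO) 16 h at 37C; LiveBLAzer B/G FRET substrate 2 h RT; fluorescence intensity read-out.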

[18] = biological target: Androgen receptor (Homo sapiens) (UniProt P10275); assay: qHTS assay to identify small molecule agonists of the androgen receptor (AR) signaling pathway using the MDA cell line (AID 743040; further: nearly all actives have a fitted effect of over 20% in size)
Summary of the method: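 Agonist activity is measured as luciferase luminescence in human MDA-kb2 cells whose MMTV reporter responds to both AR and GR. Compounds in DMSO incubate 16 h at 37C, 0% CO2, and ONE-Glo is read after 30 min.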

[19] = biological target: Androgen receptor (Homo sapiens) (UniProt P10275); assay: qHTS assay to identify small molecule antagonists of the androgen receptor (AR) signaling pathway (AID 743035; active means well fitted inhibition curve with a large enough effect in the signal ratio in the repeat runs, not every such curve was filed as active; inconclusive means weak or mixed curves, or effect the other way; inactive means no such curve, though single readings can be large or run the other way; the % refers to the signal ratio)
Summary of the method: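 Steps: seed AR-UAS-bla GripTite HEK293 cells, incubate 4 h at 37C; pin in test compound, then add agonist R1881; incubate 16 h at 37C; add LiveBLAzer B/G FRET substrate, 2 h at room temperature; read fluorescence.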

[20] = biological target: Androgen receptor (Homo sapiens) (UniProt P10275); assay: qHTS assay to identify small molecule antagonists of the androgen receptor (AR) signaling pathway using the MDA cell line (AID 743042; further: nearly all actives have a fitted effect of over 55% in size)
Summary of the method: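 MDA-kb2 cells (human breast carcinoma, stably carrying an MMTV-luciferase reporter responsive to AR and GR) were plated at 3,000 cells/well and preincubated 5 hr at 37C, then given compound plus R1881 agonist for 16 h. ONE-Glo luminescence was read.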
On the % scale 0 is the no-effect control and ±100 the full control effect.

Estrogen receptor (Homo sapiens), sequence (P03372 whole entry, looked up): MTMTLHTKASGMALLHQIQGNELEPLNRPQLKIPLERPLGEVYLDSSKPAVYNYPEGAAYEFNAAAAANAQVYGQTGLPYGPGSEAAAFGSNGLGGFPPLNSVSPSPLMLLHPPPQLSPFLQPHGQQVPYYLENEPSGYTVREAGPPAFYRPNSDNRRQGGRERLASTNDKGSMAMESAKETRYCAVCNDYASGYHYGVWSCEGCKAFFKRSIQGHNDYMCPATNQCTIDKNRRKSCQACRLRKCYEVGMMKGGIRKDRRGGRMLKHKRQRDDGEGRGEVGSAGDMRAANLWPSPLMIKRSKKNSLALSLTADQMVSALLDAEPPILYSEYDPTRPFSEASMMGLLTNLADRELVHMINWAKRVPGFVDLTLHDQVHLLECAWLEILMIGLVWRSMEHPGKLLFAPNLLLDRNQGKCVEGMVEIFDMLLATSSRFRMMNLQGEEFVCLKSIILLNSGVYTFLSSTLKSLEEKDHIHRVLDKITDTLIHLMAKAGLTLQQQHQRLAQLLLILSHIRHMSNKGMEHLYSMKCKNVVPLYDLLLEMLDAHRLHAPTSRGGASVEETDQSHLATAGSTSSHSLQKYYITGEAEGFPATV
Aromatase (Homo sapiens), sequence (P11511 whole entry, looked up): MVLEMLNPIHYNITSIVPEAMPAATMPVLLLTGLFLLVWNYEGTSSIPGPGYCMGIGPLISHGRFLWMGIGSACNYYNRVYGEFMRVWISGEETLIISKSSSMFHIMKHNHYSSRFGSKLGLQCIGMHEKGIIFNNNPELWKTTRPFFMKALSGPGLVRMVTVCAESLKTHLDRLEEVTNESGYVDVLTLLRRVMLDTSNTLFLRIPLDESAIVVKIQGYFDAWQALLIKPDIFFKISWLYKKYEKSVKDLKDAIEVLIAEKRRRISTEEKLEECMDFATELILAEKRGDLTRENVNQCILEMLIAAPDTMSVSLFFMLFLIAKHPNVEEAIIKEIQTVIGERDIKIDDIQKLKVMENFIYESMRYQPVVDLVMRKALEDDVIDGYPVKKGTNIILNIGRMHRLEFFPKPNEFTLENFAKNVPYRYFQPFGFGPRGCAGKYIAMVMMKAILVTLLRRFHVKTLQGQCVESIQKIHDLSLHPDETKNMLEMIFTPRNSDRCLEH
Androgen receptor (Homo sapiens), sequence (P10275 whole entry, looked up): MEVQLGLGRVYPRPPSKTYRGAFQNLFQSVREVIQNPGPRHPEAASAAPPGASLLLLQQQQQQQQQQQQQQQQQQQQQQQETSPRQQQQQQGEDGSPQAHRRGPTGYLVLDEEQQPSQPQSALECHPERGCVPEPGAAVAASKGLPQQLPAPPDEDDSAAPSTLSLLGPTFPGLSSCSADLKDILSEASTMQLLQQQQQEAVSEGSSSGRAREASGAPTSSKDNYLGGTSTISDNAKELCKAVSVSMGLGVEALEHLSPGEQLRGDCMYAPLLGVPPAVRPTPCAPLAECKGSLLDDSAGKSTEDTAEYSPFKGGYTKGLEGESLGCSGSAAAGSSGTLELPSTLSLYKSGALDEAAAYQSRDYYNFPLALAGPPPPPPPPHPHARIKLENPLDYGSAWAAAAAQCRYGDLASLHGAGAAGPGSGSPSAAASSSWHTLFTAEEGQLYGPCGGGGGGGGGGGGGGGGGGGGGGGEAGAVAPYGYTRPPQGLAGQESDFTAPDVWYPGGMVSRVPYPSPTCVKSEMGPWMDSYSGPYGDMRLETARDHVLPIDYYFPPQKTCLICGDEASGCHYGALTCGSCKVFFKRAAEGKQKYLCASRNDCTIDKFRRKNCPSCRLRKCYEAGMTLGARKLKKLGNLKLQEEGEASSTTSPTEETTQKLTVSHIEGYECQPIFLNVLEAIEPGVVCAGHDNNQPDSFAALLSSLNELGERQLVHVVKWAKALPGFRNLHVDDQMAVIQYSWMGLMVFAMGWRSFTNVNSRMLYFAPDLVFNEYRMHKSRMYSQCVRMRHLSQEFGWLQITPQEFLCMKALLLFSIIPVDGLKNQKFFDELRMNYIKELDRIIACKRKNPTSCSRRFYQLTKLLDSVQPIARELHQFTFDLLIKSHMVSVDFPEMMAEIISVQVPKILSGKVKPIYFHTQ

C[N+](=O)[O-]
inactive: Potency [1] | Potency [2] | Potency [3] | Potency [4] | Potency [5] | Potency [6] | Potency [7] | Potency [8] | Potency [9] | Potency [10] | outcome [11] | Potency [12] | activation ([13]; at 70.3 µM (top of the series)) 0.916% | Potency [14] | Potency [15] | Potency [16]

N#CC(CCc1ccc(Cl)cc1)(Cn1cncn1)c1ccccc1 (stereo not drawn)
active: Potency [2] 13.7 µM | Potency [3] 13.7 µM | Potency [4] 13.7 µM | Potency [5] 49 µM | Potency [7] 30.6 µM | Potency [14] 61.1 µM | Potency [16] 30.6 µM
inactive: Potency [1] | outcome [17] | Potency [18] | Potency [9] | Potency [12] | Potency [15]

COCC(=O)N(c1c(C)cccc1C)N1CCOC1=O
inactive: Potency [1] | Potency [2] | Potency [3] | Potency [4] | Potency [5] | Potency [6] | Potency [7] | Potency [8] | Potency [9] | outcome [11] | Potency [15] | Potency [16]

O=C(CCN1CC1)OCC(CO)(COC(=O)CCN1CC1)COC(=O)CCN1CC1
inactive: Potency [1] | Potency [2] | Potency [3] | Potency [4] | Potency [5] | Potency [6] | Potency [7] | Potency [8] | Potency [9] | outcome [11] | Potency [15] | Potency [16]

COc1ncc(F)c2nc(S(=O)(=O)Nc3c(F)cccc3F)nn12
inactive: Potency [1] | Potency [2] | Potency [3] | Potency [4] | Potency [5] | Potency [19] | Potency [18] | Potency [6] | outcome [20] | Potency [7] | Potency [9] | Potency [10] | outcome [11] | Potency [12] | activation ([13]; at 70.3 µM (top of the series)) -3.47% | Potency [14] | Potency [15] | Potency [16]

Nc1ccccc1Cl
inactive: Potency [1] | Potency [2] | Potency [3] | Potency [4] | Potency [5] | Potency [19] | outcome [17] | Potency [18] | Potency [6] | outcome [20] | Potency [8] | Potency [9] | Potency [10] | outcome [11] | Potency [12] | activation ([13]; at 70.3 µM (top of the series)) -8.6% | Potency [14] | Potency [15] | Potency [16]

CC(=O)C(Cl)Cl
inactive: Potency [1] | Potency [2] | Potency [3] | Potency [4] | Potency [5] | Potency [6] | Potency [7] | Potency [8] | Potency [9] | Potency [10] | outcome [11] | Potency [12] | activation ([13]; at 95 µM (top of the series)) 0.96% | Potency [14] | Potency [15] | Potency [16]

CC(C)CC#N
inactive: Potency [1] | Potency [2] | Potency [3] | Potency [4] | Potency [5] | Potency [19] | outcome [17] | Potency [18] | Potency [6] | outcome [20] | Potency [7] | Potency [10] | outcome [11] | Potency [12] | activation ([13]; at 95 µM (top of the series)) 6.55% | Potency [15] | Potency [16]

C[C@]12CC[C@H]3[C@@H](CC=C4C[C@@H](O)CC[C@@]43C)[C@@H]1CC[C@@H]2O
inactive: Potency [1] | Potency [2] | Potency [3] | Potency [5] | Potency [6] | Potency [7] | Potency [8] | Potency [9] | outcome [11] | Potency [15] | Potency [16]
active: Potency [4] 29.8 µM

COc1cccc2c1cc([N+](=O)[O-])c1c(C(=O)O)cc3c(c12)OCO3
active: Potency [1] 12.3 µM | Potency [2] 0.77 µM | Potency [3] 0.137 µM | Potency [4] 0.193 µM | Potency [5] 12.3 µM | Potency [6] 34.4 µM | Potency [7] 3.06 µM | Potency [8] 2.73 µM | Potency [10] 21.9 µM [inconclusive] | Potency [15] 61.1 µM | Potency [16] 10.9 µM
inactive: Potency [9] | Potency [12]

O=[N+]([O-])c1cccc2c([N+](=O)[O-])cccc12
inactive: Potency [1] | Potency [2] | Potency [3] | Potency [4] | Potency [5] | Potency [19] | outcome [17] | Potency [18] | Potency [6] | outcome [20] | Potency [7] | Potency [8] | Potency [9] | outcome [11] | Potency [15] | Potency [16]

O=NN1CCN(N=O)CC1
inactive: Potency [1] | Potency [2] | Potency [3] | Potency [4] | Potency [5] | Potency [6] | Potency [7] | Potency [8] | Potency [9] | Potency [10] | outcome [11] | Potency [12] | activation ([13]; at 70.3 µM (top of the series)) 9.64% | Potency [14] | Potency [15] | Potency [16]

O=[N+]([O-])c1ccc(CBr)cc1
inactive: Potency [1] | Potency [2] | Potency [3] | Potency [4] | Potency [5] | Potency [6] | Potency [7] | Potency [8] | Potency [9] | Potency [10] | outcome [11] | Potency [12] | activation ([13]; at 95 µM (top of the series)) 2.58% | Potency [14] | Potency [15] | Potency [16]

CC1(C)C(=O)NC(=O)NC1=O
inactive: Potency [1] | Potency [2] | Potency [3] | Potency [4] | Potency [5] | Potency [6] | Potency [7] | Potency [8] | Potency [9] | Potency [10] | Potency [12] | activation ([13]; at 70.3 µM (top of the series)) -7.44% | Potency [14] | Potency [15] | Potency [16]

O=C(O)c1ccc2[nH]cc(CCCCN3CC=C(c4ccccc4)CC3)c2c1
inactive: Potency [1] | Potency [2] | Potency [3] | Potency [4] | Potency [5] | Potency [19] | outcome [17] | Potency [18] | Potency [6] | outcome [20] | Potency [7] | Potency [8] | Potency [9] | Potency [10] | outcome [11] | Potency [12] | activation ([13]; at 70.3 µM (top of the series)) -2.02% | Potency [14] | Potency [15] | Potency [16]

CC(N)=S
inactive: Potency [1] | Potency [2] | Potency [3] | Potency [4] | Potency [5] | Potency [6] | Potency [7] | Potency [8] | Potency [9] | outcome [11] | Potency [15] | Potency [16]
